About 83,000 compounds went through this panel and 20% of them were active in at least one assay; those are over-represented in the sample as a whole.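 Values shown are percent growth following 48 h exposure of cells in 96-well plates to a single concentration of compound; below 10 was considered active.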 Activity calls are given as the source filed them.
Legend:
Test in all cases: NCI-60 one-dose screen, 48 h (100 = growth as untreated, 0 = no growth, -100 = all killed)
Conditions in all cases: 10 µM unless noted
[1] = tested on: SR leukemia
[2] = tested on: OVCAR-8 ovarian
[3] = tested on: OVCAR-5 ovarian
[4] = tested on: OVCAR-4 ovarian
[5] = tested on: SK-OV-3 ovarian
[6] = tested on: IGROV1 ovarian
[7] = tested on: OVCAR-3 ovarian
[8] = tested on: HS 578T breast
[9] = tested on: NCI/ADR-RES ovarian
[10] = tested on: T-47D breast
[11] = tested on: BT-549 breast
[12] = tested on: MDA-MB-435 melanoma
[13] = tested on: SW-620 colon
[14] = tested on: MCF7 breast
[15] = tested on: HCT-116 colon
[16] = tested on: HCC-2998 colon
[17] = tested on: KM12 colon
[18] = tested on: RPMI-8226 leukemia

Measured: growth

CC(=O)O[C@@H]1C2CCC3C(CC[C@@]4(C)C3CC[C@@H]4C(C)N(C)C)[C@@]2(C)CC[C@@H]1NC(=O)C=C(C)C (stereo not given in full)
active: [1] -34.5% | [4] -19.5% | [7] 0.951% | [10] -28% | [12] -47.4% | [13] -64.5% | [14] -16.9% | [15] -55% | [16] -23.5% | [17] 9.21%
inactive: [2] 44.3% | [3] 83.8% | [5] 65.4% | [6] 37.8% | [8] 16% | [9] 37.6% | [11] 26.4%

Cc1nc2sccn2c1-c1cn2ccsc2n1
active: [10] -4.14% | [14] -39.1%
inactive: [18] 65% | [2] 96% | [3] 87.7% | [4] 70.8% | [5] 94.9% | [6] 14.3% | [7] 85.8% | [8] 87% | [9] 98% | [11] 80.2% | [12] 95.9% | [13] 96.9% | [15] 88.3% | [16] 50.2% | [17] 64.1%

O=C1Nc2cc(Cl)ccc2/C1=C\c1c(-c2ccc(F)cc2)nc2ccccn12
active: [4] -2.19% | [5] -26.3% | [7] -58.3% | [8] -4.87% | [9] -27.6% | [12] -55% | [13] 9.82% | [14] 2.1% | [15] -80.1% | [17] -1.1%
inactive: [18] 45.8% | [2] 34.5% | [3] 43.2% | [6] 14% | [10] 24.2% | [11] 21.6% | [16] 31.5%

CCCCCCCC(=O)OCC/C=C/C1OC1C1OC(=O)/C=C\C=C\C(=O)N(C(C)=O)C(=O)/C=C(/C)CCC2OC2C1OC(=O)NC(C)=O (stereo not given)
active: [15] 3.69%
inactive: [18] 45.2% | [2] 85.1% | [3] 79.5% | [4] 97.2% | [5] 96% | [6] 62.7% | [7] 61.2% | [8] 87.5% | [9] 78.1% | [10] 10.8% | [11] 92.5% | [12] 79% | [13] 83.1% | [14] 20.4% | [16] 72.1% | [17] 44.1%

CCN1C(=O)N(CC)C2Nn3c(s/c(=C\c4ccc(OC)cc4)c3=O)=NC21 (stereo not given)
inactive: [18] 69.8% | [2] 67.3% | [3] 83.9% | [4] 63.7% | [5] 62.7% | [6] 54.8% | [7] 19.2% | [8] 43.6% | [9] 44.2% | [10] 48.8% | [11] 62.9% | [13] 25.5% | [14] 21% | [15] 29.4% | [16] 95.7% | [17] 37.8%
active: [12] -26.9%

COc1cc(C2C3=C(COC3=O)N(CCO)c3cc4c(cc32)CCC4)cc(OC)c1OC (stereo not given)
inactive: [18] 17.9% | [2] 31.5% | [4] 23.3% | [8] 14.5% | [10] 54.1% | [13] 21.4%
active: [3] 8% | [5] -32.1% | [6] 8.46% | [7] -33.4% | [9] -74.5% | [11] -9.83% | [12] -9.03% | [14] -16.2% | [15] -35.3% | [16] -32.4% | [17] -16.9%

N#Cc1c(-c2cccc([N+](=O)[O-])c2)nc(SCC(=O)c2ccc(Cl)cc2)[nH]c1=O
inactive: [18] 102% | [2] 99.3% | [3] 102% | [4] 102% | [5] 95.4% | [6] 104% | [7] 103% | [8] 97.6% | [9] 97.2% | [10] 105% | [11] 99.7% | [12] 100% | [13] 98.4% | [14] 105% | [15] 105% | [16] 106%

COc1cc(-c2cc(-c3ccc(N(C)C)cc3)nc(N3CCOCC3)c2C#N)cc(OC)c1OC
active: [18] 9.28% | [9] 4.22% | [12] 4.97%
inactive: [2] 22.4% | [3] 37.9% | [4] 64.5% | [5] 55.9% | [6] 42.2% | [7] 87.9% | [8] 77.9% | [10] 29.5% | [11] 47.2% | [13] 42.5% | [14] 36.2% | [15] 12.3% | [16] 19.8% | [17] 28.3%

COc1ccc(-c2cnc3c(-c4cccc5ncccc45)cnn3c2)cc1
inactive: [18] 68.1% | [2] 26.8% | [3] 82.1% | [5] 24.4% | [6] 45.1% | [7] 57.7% | [8] 25.4% | [9] 45.4% | [10] 45.7% | [11] 37.1% | [12] 58% | [13] 73.8% | [14] 72.2% | [15] 11.9% | [16] 90.7% | [17] 69.3%
active: [4] 6.3%

COc1cc(-c2n/c(=C\c3c(O)[nH]c4ccc(Cl)cc34)cc3c2=Nc2ccccc2-3)ccc1F
inactive: [8] 14.8% | [9] 47% | [10] 56% | [11] 85.9% | [12] 21.3% | [16] 71.6%
active: [1] 7.25% | [4] -56.9% | [5] -14.7% | [6] -18% | [7] -14.6% | [13] -1.7% | [14] -54.2% | [15] -45.8% | [17] 4.87%

O=C1Nc2ccc(F)cc2/C1=C\c1c(-c2ccccc2)nc2ccccn12
inactive: [18] 86.5% | [2] 74.7% | [3] 73.7% | [4] 94.6% | [5] 80.7% | [6] 47.6% | [7] 66.4% | [8] 71.8% | [9] 38.1% | [10] 61.8% | [11] 65.9% | [13] 49.8% | [14] 61.3% | [15] 63.8% | [16] 93.3% | [17] 45.7%
active: [12] -10.1%

O=C1Nc2ccccc2/C1=C\c1c(-c2ccc(F)cc2)nc2ccccn12
inactive: [18] 94.8% | [2] 86.8% | [3] 77.5% | [4] 83.9% | [5] 62.7% | [6] 57.1% | [7] 62.1% | [8] 91.5% | [9] 35.4% | [10] 60.6% | [11] 69.6% | [13] 64.5% | [14] 62.8% | [15] 64.2% | [16] 130%
active: [12] -21.1%

— PubChem BioAssay (NCI)
